{"source": "PubChem BioAssay", "key": {"[1]": {"test": "liver-stage malaria parasite growth inhibition, primary screen, cell-based, HepG2, luciferase luminescence, HepG2 viability (AID 624349; in the data active = parasite load remaining mostly below about 12%, no sharp cut-off; inactive = mostly above about 10%;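 also: 100% = mean of DMSO negative control wells on the same plate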)", "settings": "P. berghei liver stage in HepG2, luciferase luminescence, concentration not given here; parasite load remaining: stronger effect = lower value; viability: measured here: HepG2 viability without parasites"}, "[2]": {"test_system": "Aerobactin synthetase IucA (Klebsiella pneumoniae, hypervirulent)", "test": "IucA enzyme inhibition, biochemical, LOPAC library, absorbance readout (AID 1346212; call rule not given here;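 also: 100% = no compound wells and 0% = no enzyme wells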)", "settings": "IucA enzyme assay, absorbance (OD) readout; stronger effect = lower value;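 tested at 8 µM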"}, "[3]": {"test": "circadian clock period modulators, cell-based, LOPAC library, luminescence reporter (AID 2774; call rule not given here;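 also: values are relative to mean of DMSO wells on each plate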)", "settings": "circadian reporter cells, at 7 µM, actives lie on both sides"}, "[4]": {"test_system": "Hepatitis C virus NS3 helicase", "test": "HCV NS3 helicase inhibitors, primary screen, biochemical, fluorescence polarization, LOPAC1280 library (AID 687035; in the data active = inhibition above about 37%)", "settings": "Purified HCV NS3 helicase, Cy5-dT15 ssDNA binding fluorescence polarization; stronger effect = higher value; concentration not given here"}, "[5]": {"test": "Cy5 fluorescence quenching or enhancement artefacts, artefact control for HCV NS3 helicase inhibitor project, biochemical, LOPAC1280 (AID 687037; call rule not given here)", "settings": "Cy5-DNA-NS3h complex fluorescence interference counterscreen"}, "[6]": {"test": "growth inhibition of DIPG glioma cells, dose response, cell-based, SU-DIPG-XVII, MIPE5.0, CellTiter-Glo, qHTS (AID 1347060);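 as to AC50: cells exposed to compound for 48 hours before viability readout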", "settings": "SU-DIPG-XVII viability, CellTiter-Glo ATP luminescence"}, "[7]": {"test": "growth inhibition of DIPG glioma cells, dose response, cell-based, SU-DIPG-XIII, MIPE4.0, CellTiter-Glo, qHTS (AID 1347061; cut-off not given, nearly all actives have AC50 up to about 37 µM;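 also: cells exposed to compound for 48 hours before readout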)", "settings": "SU-DIPG-XIII viability, CellTiter-Glo ATP luminescence"}, "[8]": {"test": "growth inhibition of DIPG glioma cells, dose response, cell-based, JHH-DIPG-1, MIPE4.0, CellTiter-Glo, qHTS (AID 1347062; cut-off not given, nearly all actives have AC50 up to about 27 µM)", "settings": "JHH-DIPG-1 viability, CellTiter-Glo ATP luminescence"}, "[9]": {"test": "growth inhibition of DIPG glioma cells, dose response, cell-based, SU-DIPG-IV, MIPE4.0, CellTiter-Glo, qHTS (AID 1347063; cut-off not given, nearly all actives have AC50 up to about 30 µM;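 also: compound exposure lasted 48 hours before the viability readout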)", "settings": "SU-DIPG-IV viability, CellTiter-Glo ATP luminescence"}, "[10]": {"test": "growth inhibition of DIPG glioma cells, dose response, cell-based, SU-DIPG-XIII, MIPE5.0, CellTiter-Glo, qHTS (AID 1347064; cut-off not given, nearly all actives have AC50 up to about 23 µM;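 as to AC50: cells exposed to compound for 48 hours before the viability read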)", "settings": "SU-DIPG-XIII viability, CellTiter-Glo ATP luminescence"}, "[11]": {"test": "viability loss in pontine glioma line – cell-based, SU-DIPG-XXV, MIPE5.0, CellTiter-Glo, qHTS, dose response (AID 1347065);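 also: cells exposed to compound for 48 hours before ATP readout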", "settings": "CellTiter-Glo ATP luminescence"}, "[12]": {"test": "SU-DIPG-VI glioma cell viability, MIPE4.0 library, CellTiter-Glo luminescence, qHTS (AID 1347066; cut-off not given, nearly all actives have AC50 up to about 30 µM;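 also: cells exposed to compound for 48 hours before readout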)", "settings": "CellTiter-Glo ATP luminescence"}, "[13]": {"test": "JHH-DIPG-1 glioma cell viability, MIPE5.0 library, CellTiter-Glo luminescence, qHTS (AID 1347067);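 also: cells exposed to compound for 48 hours before readout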", "settings": "JHH-DIPG-1 glioma viability, CellTiter-Glo ATP luminescence"}, "[14]": {"test": "SU-DIPG-XXV glioma cell viability, MIPE5.0 library, qHTS (AID 1347068; cut-off not given, nearly all actives have IC50 up to about 30 µM;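 as to IC50: cells exposed to compound for 48 hours before viability readout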)"}, "[15]": {"test": "sensitizers of A549 cells to miR-34 induction, primary screen, imaging, A549 dox-inducible miR-34, nuclei and caspase counts (AID 1347080;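 active = compounds whose cell count with miR-34 switched on is under 0.7 times the count with it off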)", "settings": "A549 miR-34 inducible, Hoechst nuclei count, 48 h"}, "[16]": {"test": "modifiers of HSF1 nuclear foci, imaging, Selleck Cancer Library (AID 1347162; in the data active = plate-normalised HSF1 focus index below about 0.46)", "settings": "human cells, at 10 µM; SSMD: measured here: HSF1 foci SSMD mean; cell count: measured here: cell number; plate-normalised HSF1 focus index: stronger effect = lower value"}, "[17]": {"test": "survival rescue of mitochondrial mutant cells in low glucose, primary screen, MELAS cybrids, Rieske KO mouse fibroblasts, CellTiter-Glo (AID 1508586;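 active = mean z-score across replicates of 1.96 or higher in either the MELAS or the Rieske mutant cell line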;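 also: z relative to plate mean and SD of compound and empty wells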)"}}, "note": "Where “and” joins values, the source holds several entries; their conditions need not be identical. Equal entries are not always repeated. Records with an inconclusive call do not appear. Calls of active or inactive are those of the source. Unless noted, the limit is not given here; nearly all actives have AC50 up to about 26 µM."}
{"smiles": "COc1ccc2c(c1)/C(=C/c1cnc[nH]1)C(=O)N2", "values": [{"measurement": "parasite load remaining", "setting": "[1]", "value": "16.5% (inactive)"}, {"measurement": "viability", "setting": "[1]", "value": 98.5, "unit": "%"}, {"measurement": "remaining activity", "setting": "[2]", "value": "119% (inactive)"}]}
{"smiles": "C[C@@H]1O[C@H](C[N+](C)(C)C)CS1", "values": [{"measurement": "period change", "setting": "[3]", "value": "-0.11 h (inactive)"}, {"measurement": "inhibition", "setting": "[4]", "value": "-1% (inactive)"}, {"measurement": "fluorescence ratio (interference)", "setting": "[5]", "value": "1 (inactive)"}, {"measurement": "remaining activity", "setting": "[2]", "value": "81.1% (inactive)"}]}
{"smiles": "COC12C(COC(N)=O)C3=C(C(=O)C(C)=C(N)C3=O)N1CC1C2N1C", "note": "(stereo not drawn)", "values": [{"measurement": "AC50", "setting": "[6]", "value": "1.48 µM (active)"}]}
{"smiles": "O=C(Oc1ccc([N+](=O)[O-])cc1)N1CCC(C(O)(c2ccc3c(c2)OCO3)c2ccc3c(c2)OCO3)CC1", "values": [{"measurement": "outcome", "setting": "[6]", "value": "inactive"}, {"measurement": "outcome", "setting": "[7]", "value": "inactive"}, {"measurement": "outcome", "setting": "[8]", "value": "inactive"}, {"measurement": "outcome", "setting": "[9]", "value": "inactive"}, {"measurement": "outcome", "setting": "[10]", "value": "inactive"}, {"measurement": "outcome", "setting": "[11]", "value": "inactive"}, {"measurement": "outcome", "setting": "[12]", "value": "inactive"}, {"measurement": "outcome", "setting": "[13]", "value": "inactive"}, {"measurement": "outcome", "setting": "[14]", "value": "inactive"}, {"measurement": "fold change", "setting": "[15]; stronger effect = lower value, cell number ratio, induced over uninduced", "value": "1.03 (inactive) and 0.881 (inactive)"}, {"measurement": "fold change", "setting": "[15]; measured here: relative caspase fold change +Dox/-Dox", "value": "1.13 and 1"}, {"measurement": "cell count", "setting": "[15]; measured here: total cells with miR-34 induction, stronger effect = lower value", "value": "6030 and 8340"}, {"measurement": "cell count", "setting": "[15]; measured here: total cells without miR-34 induction", "value": "5850 and 9460"}, {"measurement": "SSMD", "setting": "[16]", "value": 3.32}, {"measurement": "cell count", "setting": "[16]", "value": 6730}, {"measurement": "plate-normalised HSF1 focus index", "setting": "[16]", "value": "1.2 (inactive)"}, {"measurement": "z-score", "setting": "[17]; MELAS cybrid survival, CellTiter-Glo 48 h, stronger effect = higher value", "value": "-0.115 (inactive)"}, {"measurement": "z-score", "setting": "[17]; Rieske KO mouse fibroblast survival, CellTiter-Glo 72 h", "value": -0.259}]}
{"smiles": "N=c1c2c(-c3ccccc3)c(-c3ccccc3)n(Cc3ccccc3)c2ncn1C1CCC(O)CC1", "note": "(stereo not drawn)", "values": [{"measurement": "AC50", "setting": "[6]", "value": "18.6 µM (active)"}, {"measurement": "outcome", "setting": "[7]", "value": "inactive"}, {"measurement": "AC50", "setting": "[9]", "value": "8.33 µM (active)"}, {"measurement": "AC50", "setting": "[10]", "value": "16.6 µM (active)"}, {"measurement": "AC50", "setting": "[11]", "value": "20.9 µM (active)"}, {"measurement": "IC50", "setting": "[14]", "value": "18.6 µM (active)"}]}
{"smiles": "C/C=C(\\C)C(=O)N[C@@H](c1ccccc1)[C@@H](O)C(=O)O[C@H]1C[C@@]2(O)[C@@H](OC(=O)c3ccccc3)[C@@H]3[C@]4(OC(C)=O)CO[C@@H]4C[C@H](O)[C@@]3(C)C(=O)[C@H](OC(C)=O)C(=C1C)C2(C)C", "values": [{"measurement": "AC50", "setting": "[6]", "value": "0.0132 µM (active)"}, {"measurement": "outcome", "setting": "[7]", "value": "inactive"}, {"measurement": "outcome", "setting": "[8]", "value": "inactive"}, {"measurement": "outcome", "setting": "[9]", "value": "inactive"}, {"measurement": "AC50", "setting": "[11]", "value": "0.0235 µM (active)"}, {"measurement": "outcome", "setting": "[12]", "value": "inactive"}]}
